Inconclusive results are not listed. Entries that show only a call come without a potency. A number with no mark means an inactive call. Activity calls are given as the source filed them. Calls come from the whole dose curve; as a rule, active = well fitted cell-killing curve with a large enough effect in the repeat runs; inconclusive = weak or mixed curves, or effect the other way; inactive = flat fitted curve, though single readings scatter.
Potency is the fitted concentration of half-maximal effect.

A short description of this test: qHTS assay to identify small molecule antagonists of the estrogen receptor alpha (ER-alpha) signaling pathway using the BG1 cell line in the presence of 0.1 nM 17-beta-estradiol - cell viability counter screen (AID 1259241). Note: nearly all actives have a fitted effect of over 40% in size. Particulars: VM7Luc4E2 (BG1) viability, CellTiter-Fluor protease, 22 h, 0.1 nM estradiol agonist added; series mostly up to 92.4 µM; activity change, negative = cytotoxicity: at the top concentration. An excerpt:
National Center for Advancing Translational Sciences [NCATS]
NIH Chemical Genomics Center [NCGC]
U.S. Environmental Protection Agency [EPA]
National Institutes of Environmental Health Sciences [NIEHS]
National Toxicology Program [NTP]
U.S. Food and Drug Administration [FDA]
Estrogen receptor (ER), a member of the nuclear hormone receptor plays an important role in development, metabolic homeostasis and reproduction. Two subtypes of ER, ER-alpha and ER-beta, have similar expression patterns with some uniqueness in both types. Endocrine disrupting chemicals (EDCs) and their interactions with steroid hormone receptors like ER causes disruption of normal endocrine function. Therefore, it is important to understand the effect of environmental chemicals in ER signaling pathway. For identifying ER antagonists, VM7Luc4E2 cell line was used to screen against Tox21 compound libraries.
VM7Luc4E2 cell line (provided by Denison MS, University of California) endogenously express full-length ER-alpha and is stably transfected with a plasmid containing four estrogen responsive elements (ERE) upstream of a luciferase reporter gene. The current screening for identification of ER-alpha inhibitors against Tox21 compound libraries used lower concentration (0.1 nM) of 17beta-Estradiol as a stimulator. The cytotoxicity of the Tox21 compound libraries against VM7Luc4E2 cell line was tested by measuring live-cell protease activity using CellTiter-Fluor assay in the same wells.
Tox21 Assay Protocol Summary:
VM7Luc4E2 cells were cultured in phenol red free assay medium containing 10% charcoal stripped FBS for 5 days prior to the assay. The cells were dispensed at 4,000 cells/well in 4 uL of assay medium into white wall/solid-bottom 1536-well plates (Corning Life Sciences, Corning, NY) using a Multidrop Combi (ThermoFisher Scientific, Waltham, MA) dispenser. After the assay plates were incubated at 37C and 5% CO2 for 24 hr, 23 nL of compounds dissolved in DMSO, positive controls or DMSO only was transferred to the assay plates by a Pintool station (Kalypsys, San Diego, CA). The transfer of compounds was followed by the addition of 1 uL of 0.1 nM (final concentration) agonist (17beta-Estradiol)/assay medium using a Flying Reagent Dispenser (FRD, Aurora Discovery, San Diego, CA). The plates were incubated at 37C and 5% CO2 for 22 hr. For cytotoxicity assay, 1 uL of CellTiter-Fluor reagent (Promega Corporation, Madison, WI) was added to each well using the FRD and after 30 min incubation at 37C and 5% CO2, The fluorescence intensity was measured using ViewLux plate reader (PerkinElmer, Shelton, CT).
A general note: qHTS replaces the single test concentration by a dilution series.
For `Cc1ccc(C)c(O)c1C`, the Potency result was “inactive”.

Regarding `CC(=O)Oc1ccccc1C(=O)Nc1ncc([N+](=O)[O-])s1`, the Potency was 16.8 µM (active).

Take `CCCCC(CC)COP(=O)(OCC(CC)CCCC)OCC(CC)CCCC` (stereo not given): the Potency entry was “inactive”. With `O=CCc1ccccc1`, the Potency entry is “inactive”.

As for `O=C(OCc1ccccc1)c1ccccc1O`, the Potency entry was “inactive”. As to `O=C=Nc1ccc(Cc2ccc(N=C=O)cc2)cc1`, the Potency entry was “inactive”. `O=P(O)(O)O`: the Potency entry was “inactive”. For the compound `O=C(c1ccccc1)c1ccc(O)cc1O`, the “activity change, negative = cytotoxicity” value is -21.8%. As for `Brc1cc(Oc2cc(Br)c(Br)c(Br)c2Br)c(Br)c(Br)c1Br`, the Potency entry was “inactive”. On the same count and under the same terms, the same measure for `CN1C(C(=O)Nc2ccccn2)=C(O)c2ccccc2S1(=O)=O`: “inactive”.

For `Cc1cccc(C(=O)O)c1`, the Potency entry is “inactive”. On the same count and under the same terms, under `CC(C)(C)NC(=O)[C@H]1CC[C@H]2[C@@H]3CC[C@H]4NC(=O)C=C[C@]4(C)[C@H]3CC[C@]12C` stands “inactive”; under `COc1ccccc1/C=C/C=O`, “inactive”; under `C[C@]12CC[C@H]3[C@@H](CCC4=CC(=O)CC[C@@]43C)[C@@H]1CC[C@@H]2C(=O)CO`, “inactive”.

As to `CC1=CC2C3CC(C=C3C)C2C1` (stereo not given), the Potency entry was “inactive”. With `CCCCC/C=C/C=C/C=O`, the Potency entry is “inactive”. In the case of `C=C(C)C(=O)OCCOC(=O)C(=C)C`, the Potency entry was “inactive”. The same measure, in the same setting: the same measure for `OC1CCCCCCCCCCC1`: “inactive”.

Turning to `CCOC(=O)C(C#N)=C(c1ccccc1)c1ccccc1`, the Potency result is “inactive”. For `O=[N+]([O-])c1ccc2c(c1)Cc1ccccc1-2`, the Potency result is “inactive”. On the same count and under the same terms, the same measure for `c1ccc2cc(Nc3ccc(Nc4ccc5ccccc5c4)cc3)ccc2c1`: “inactive”. As for `Cn1cnc([N+](=O)[O-])c1Sc1ncnc2nc[nH]c12`, the “activity change, negative = cytotoxicity” value was 1.52% [at 42.5 µM].

With `COC(=O)Nc1nc2ccc(S(=O)c3ccccc3)cc2[nH]1` (stereo not given), the Potency entry is “inactive”.

Take `CCOCCOCCO`: the Potency result was “inactive”.

In the case of `CC(C)OC=O`, the Potency entry is “inactive”.

`CC(C)CC(C)(O)C#CC(C)(O)CC(C)C` (stereo not given): the Potency result was “inactive”. The same measure, in the same setting: the same measure for `Nc1ccc(S(=O)(=O)Nc2cnc3ccccc3n2)cc1`: “inactive”. Still for that read-out and setting: under `Clc1nc(Cl)c(Cl)c(Cl)c1Cl` stands “inactive”; under `CC(=O)C1(C)CC2=C(CCCC2(C)C)CC1C` (stereo not given), “inactive”.

As for `CCCCC(CC)COCC1CO1` (stereo not given), the Potency result was “inactive”. The same measure, in the same setting: under `CN(C)c1nc(N(C)C)nc(N(C)C)n1` stands “inactive”. Take `Cc1ncc[nH]1`: the Potency result was “inactive”.

On to `O=C(COc1ccc(Cl)cc1)N1CCN(Cc2ccc3c(c2)OCO3)CC1`, for which the Potency result was “inactive”. As for `CNCCCC12CCC(c3ccccc31)c1ccccc12`, the “activity change, negative = cytotoxicity” value is 4.3% [at 42.5 µM]. The same measure, in the same setting: under `Nc1ccccc1N` stands -22.1%; under `c1cc(N(CC2CO2)CC2CO2)ccc1OCC1CO1` (stereo not given), -10.5%. Regarding `Cc1c(C(N)=O)cc([N+](=O)[O-])cc1[N+](=O)[O-]`, the Potency entry was “inactive”. Turning to `CC(=O)O[C@]1(C(C)=O)CC[C@H]2[C@@H]3C=C(Cl)C4=CC(=O)[C@@H]5C[C@@H]5[C@]4(C)[C@H]3CC[C@@]21C`, the Potency result is “inactive”. As for `Cc1cccc(N(C)C(=S)Oc2ccc3ccccc3c2)c1`, the Potency result was “inactive”. Same read-out and setting: under `COC(C)COC(C)COC(C)CO` (stereo not given) stands “inactive”.

The record behind these values is PubChem BioAssay (Tox21).
